From PubChem BioAssay (NCI)
This is part of a sample that, as a whole, favours compounds with a hit. Of some 79,000 tested, about 15% had one in any assay. Values without a mark were called inactive. Activity calls are given as the source filed them. Rule as the data show it: active = growth inhibition above about 70%; inactive = the rest.

Legend:
[1] = NCI Yeast Anticancer Drug Screen. Data for the rad50 strain (AID 155);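 also: 0% = growth of vehicle-only cultures of the same strain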; conditions: S. cerevisiae rad50 strain growth inhibition, active compounds read high
Summary of the method: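 Relative growth inhibition (compound vs vehicle) was measured in yeast with a defined repair-gene alteration.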

[2] = NCI Yeast Anticancer Drug Screen. Data for the mec2-1 strain (AID 157); conditions: S. cerevisiae mec2-1 strain, active compounds read high
Summary of the method: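 Mutant yeast (mec2-1) grown with compound; growth inhibition relative to vehicle control reported.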

[3] = NCI Yeast Anticancer Drug Screen. Data for the sgs1 mgt1 strain (AID 161);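 also: 0% = growth of cultures given vehicle only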; conditions: S. cerevisiae sgs1 mgt1 strain, active compounds read high
Summary of the method: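 Compounds are added to genetically altered yeast, and growth is compared with cultures given vehicle alone to give percent inhibition.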

[4] = NCI Yeast Anticancer Drug Screen. Data for the cln2 rad14 strain (AID 165);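 also: 0% = growth equal to vehicle treated cultures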; conditions: S. cerevisiae cln2 rad14 strain, active compounds read high
Summary of the method: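 Readout is yeast growth inhibition versus vehicle-treated controls, using a strain with cln2 and rad14 alterations exposed to compound.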

[5] = NCI Yeast Anticancer Drug Screen. Data for the bub3 strain (AID 167); conditions: S. cerevisiae bub3 mutant strain, active compounds read high
Summary of the method: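 Screening used yeast with an engineered genetic alteration affecting cell cycle control. Compound-exposed cultures were compared with vehicle cultures, and reduced growth was taken as inhibition.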

[6] = NCI Yeast Anticancer Drug Screen. Data for the mlh1 rad18 strain (AID 175); conditions: S. cerevisiae mlh1 rad18 strain growth inhibition, active compounds read high
Summary of the method: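 Genetically defined yeast (DNA repair-deficient) exposed to compounds; growth inhibition determined relative to vehicle.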

[7] = at 5.0 µM (retest, dose inferred, filed as 0.5)
[8] = at 50.0 µM (retest, dose inferred, filed as 5.0)

Structure (SMILES)	growth inhibition [1, 7]	growth inhibition [1, 8]	growth inhibition ([1]; at 50.0 µM)	growth inhibition [2, 7]	growth inhibition [2, 8]	growth inhibition ([2]; at 50.0 µM)	growth inhibition [3, 7]	growth inhibition [3, 8]	growth inhibition ([3]; at 50.0 µM)	growth inhibition [4, 7]	growth inhibition [4, 8]	growth inhibition ([4]; at 50.0 µM)	growth inhibition [5, 7]	growth inhibition [5, 8]	growth inhibition ([5]; at 50.0 µM)	growth inhibition [6, 7]	growth inhibition [6, 8]	growth inhibition ([6]; at 50.0 µM)
O=C1C=C(c2ccccc2)S(=O)(=O)c2c(O)cccc21	88% (active)	100% (active)	99.6% (active)	76% (active)	100% (active)	99.6% (active)	80% (active)	100% (active)	99.5% (active)	46%	99% (active)	99% (active)	71% (active)	99% (active)	99.2% (active)	94% (active)	100% (active)	99.7% (active)
CC[C@H](CC[C@@H](C)C1CC[C@H]2[C@@H]3CCC4=CC(=O)CC[C@]4(C)[C@H]3CC[C@]12C)C(C)C (stereo not given in full)	-4%	18%	50.9%	-8%	65%	35.7%	-8%	68%	76% (active)	-6%	28%	63.3%	-10%	29%	30.6%	20%	83% (active)	36%
Oc1ccc2cc(Br)ccc2c1	8%	98% (active)	54.1%	0%	99% (active)	99% (active)	2%	97% (active)	45.1%	-2%	98% (active)	56.4%	4%	99% (active)	99% (active)	3%	99% (active)	98.8% (active)
Cn1nc2c(c(Cl)c1=O)Nc1ccccc1O2	-32%	-16%	0.85%	-9%	-34%	-30.4%	-20%	-19%	-24.8%	-8%	-9%	23.1%	-45%	-18%	1.35%	-25%	-14%	-6.7%
CC(=O)Nc1cc(F)c2c(c1)Cc1ccccc1-2	5%	77% (active)	-1.75%	-2%	59%	19.5%	-1%	84% (active)	-16.8%	0%	77% (active)	89.4% (active)	2%	83% (active)	90.5% (active)	4%	78% (active)	-14.2%
